High-throughput results as filed in PubChem BioAssay.
HepG2 tox-1: kills HepG2 cells in TGF-b inhibitor counter-screen. hit rate 0.76% among 410,000. Potency, µM (series often up to 46.1 µM), hits mostly cytotoxic. HepG2 CAGA-GFP viability, ATP luminescence, 18 h
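HepG2 CAGA-GFP cells (1000/well, DMEM with 1% FBS) received compound, then TGF-beta at 500 pg/mL final, and were incubated 18 hours at 37 degrees C. Viability was read by CellTiter-Glo luminescence. Media-only wells were set as complete cell-killing and DMSO as no toxicity.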
KB-V1 cytotox: kills drug-selected multidrug resistant KB-V1 cells. KB-V1 MDR cells viability, CellTiter-Glo, 72 h. Potency, µM (series often up to 46.1 µM), actives largely listed as cytotoxic. hit rate 3.4% among 400,000; also: nearly all actives have a fitted effect of over 60% in size
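Potencies derive from concentration-effect curves fitted to normalized luminescence (CellTiter-Glo) of KB-V1 cells treated for 72 h at 37 degrees C in phenol-red-free DMEM containing 10% FBS.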
TGFb SMAD3 inh: inhibitors of TGF-b signaling; Potency, µM (series often up to 46.1 µM), actives largely listed as inhibitors; HepG2 CAGA-GFP TGF-b/SMAD3 reporter, GFP fluorescence, 18 h; TGF-beta stimulated, 500 pg/mL final; hit rate 1.2% among 410,000; also: nearly all actives have a fitted effect of over 65% in size
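HEPG2 CAGA-GFP reporter cells (1000/well, DMEM with 1% FBS) received compounds, then recombinant TGF-beta at 500 pg/mL final for 18 hours at 37 degrees C. Per-cell GFP summed per well was normalised to unstimulated and stimulated DMSO controls before curve fitting.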
HT1080-NT tox: kills 2HG-producing HT-1080-NT fibrosarcoma cells. HT-1080-NT fibrosarcoma viability, CellTiter-Glo ATP luminescence, 48 h. Potency, µM (doses to about 46.1 µM), usual class: cytotoxic. hit rate 1.6% among 360,000;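 also: NT is the 2HG producing partner of a matched IDH1 knockdown line; nearly all actives have a fitted effect of over 55% in size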
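HT-1080-NT; 750 cells/well; 5% FBS RPMI; 48 h compound, 37 degrees C; CellTiter-Glo luminescence; curve fitting and curve-class assignment.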
KB-3-1 tox: kills parental KB-3-1 adenocarcinoma cells; KB-3-1 viability, CellTiter-Glo ATP luminescence, 72 h; AID 1347075; hit rate 1.4% among 400,000; Potency, µM (doses to about 46.1 µM), actives largely listed as cytotoxic; also: nearly all actives have a fitted effect of over 60% in size
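KB-3-1 cells, DMEM (no phenol red) + 10% FBS; compound by pin transfer, 72 h, 37 °C. Readout: CellTiter-Glo luminescence after 10 min. Data normalized, curve-fitted.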
HT1080 IDH1KD tx: kills HT-1080 cells with IDH1 knockdown; HT-1080 IDH1 knockdown viability, ATP luminescence, 48 h; Potency, µM (doses to about 46.1 µM), most hits filed as cytotoxic; hit rate 2% among 360,000
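Using the IDH1-knockdown HT-1080 line run in the same batch and compound series as the NT line, viability after 48 h at 37 °C was determined by CellTiter-Glo luminescence and expressed as % activity.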
TGFb CAGA inh: TGF-b pathway inhibition, cherry-pick retest; shares compounds with TGFb SMAD3 inh; HepG2 CAGA-GFP TGF-b reporter, GFP fluorescence, 18 h; cells stimulated with TGF-beta, 500 pg/mL; Potency, µM (titrated, usually from 46.1 µM), hits mostly inhibitors; hit rate 63% among 1,600; also: nearly all actives have a fitted effect of over 65% in size
HepG2 tox-2: HepG2 cytotoxicity, TGF-b inhibitor counterscreen; shares compounds with TGFb SMAD3 inh; HepG2 CAGA-GFP viability, ATP luminescence, 18 h; cells stimulated with TGF-beta, 500 pg/mL; Potency, µM (doses to about 46.1 µM), usual class: inhibitors; hit rate 27% among 1,600; also: nearly all actives have a fitted effect of over 70% in size
CCL64 TGFb inh: orthogonal confirmation of TGF-b inhibitors in CCL64 cells | Potency, µM (top dose mostly 46.1 µM), hits mostly inhibitors | hit rate 41% among 1,600 | CCL64 CAGA-GFP reporter, TGF-b stimulated, GFP fluorescence, 18 h | AID 720536 | shares compounds with TGFb SMAD3 inh; also: nearly all actives have a fitted effect of over 65% in size
TGFb COP inh: blocks TGF-b signaling in HepG2 COP reporter; shares compounds with TGFb SMAD3 inh; hit rate 3% among 1,600; Potency, µM (titrated, usually from 46.1 µM), most hits filed as inhibitors; HepG2 COP-GFP TGF-b reporter, GFP fluorescence, 18 h; cells stimulated by added recombinant TGF-beta; also: nearly all actives have a fitted effect of over 70% in size
Hits are given with their value; i = inactive; ? = inconclusive; nt = not tested or not shown. Rows were chosen to be rich in hits. Some 6.6% of all compounds tested hit in one or more screens of this group. Calls follow the shape of the dose curve; as a rule, active = well fitted curve in the direction sought with a large enough effect; inconclusive = small, poorly fitted or top-dose-only effect, or another doubt; inactive = no such curve, though single readings can be large; an effect the other way counts as inactive or inconclusive.

SMILES	HepG2 tox-1	KB-V1 cytotox	TGFb SMAD3 inh	HT1080-NT tox	KB-3-1 tox	HT1080 IDH1KD tx	TGFb CAGA inh	HepG2 tox-2	CCL64 TGFb inh	TGFb COP inh
CC1(Cc2cccc(C(F)(F)F)c2)C(=O)Nc2ccc(-c3ccc(F)c(Cl)c3)cc21 (stereo not drawn)	10µM	i	10µM	?	i	?	?	18µM	?	i
O=C(NCc1ccccc1)c1ccc(CSc2nc3cccnc3n2Cc2cccc(F)c2)cc1	i	?	i	nt	?	nt	nt	nt	nt	nt
COCCn1c(SCC(=O)c2ccc(F)cc2)nc2cc(C(=O)NC3CCCC3)ccc2c1=O	i	i	i	nt	i	nt	nt	nt	nt	nt
O=C(C1=C[C@@H](c2ccc(C(F)(F)F)cc2)C[C@@H](OCc2ccc(CO)cc2)O1)N1CCN(Cc2ccccc2)CC1	i	?	14.1µM	i	?	i	18.4µM	i	?	i
COc1ccc(C)cc1NC(=O)c1ccccc1NS(=O)(=O)c1ccc(Cl)s1	i	3.26µM	5.01µM	?	5.17µM	16.4µM	11.6µM	?	6.51µM	i
CC(=O)Nc1ccc(-c2ccnc3c2CC(C(=O)Nc2ccc(Cl)c(C(F)(F)F)c2)O3)cc1 (stereo not drawn)	i	?	14.1µM	?	i	?	8.2µM	?	23.1µM	i
O=C(NC(=S)Nc1ccc(CN2CCOCC2)cc1)c1ccco1	i	i	i	i	i	i	nt	nt	nt	nt
Cc1cc(S(=O)(=O)c2ccc(Cl)cc2)nc(S(=O)(=O)c2ccc(Cl)cc2)c1C#N	i	?	7.1µM	?	9.2µM	6.5µM	5.8µM	18µM	1.8µM	18µM
CC1(C(=O)NCc2cccc3ccccc23)CCN1C(=O)C1(c2ccccc2)CCCC1 (stereo not drawn)	i	?	13µM	?	i	?	13µM	?	?	i
Cc1cc(N2CCOCC2)nc(NCc2ccccc2)n1	i	?	10µM	i	i	i	14.6µM	i	?	i
C=CCNc1ncnc2c1[nH]c1ccc(C)cc12	i	?	7.9µM	?	?	?	?	i	?	i
C=C(C)COc1ccc(-c2[nH]ncc2-c2ccc(OC)cc2)c(O)c1	i	i	8.91µM	i	i	i	?	?	23.1µM	?
N#Cc1ccccc1Cn1c(=O)n(CCCCC(=O)NCc2ccc3c(c2)OCO3)c(=O)c2ccccc21	i	i	i	nt	i	nt	nt	nt	nt	nt
O=C(Nc1ccc(F)cc1F)Nc1sccc1-c1nc2ccccc2s1	i	i	11.2µM	?	i	i	?	i	?	i
CCc1ccccc1NC(=O)c1ccc2c(c1)CCCN2S(C)(=O)=O	i	i	i	nt	i	nt	nt	nt	nt	nt
CN(Cc1ccccc1)c1nc2c(S(=O)(=O)c3ccccc3)nnn2c2ccsc12	i	i	i	nt	i	nt	nt	nt	nt	nt
Cc1cc(-c2nnc(-c3ccccc3)c(-c3ccccc3)n2)c(C)o1	i	i	i	i	i	i	nt	nt	nt	nt
CCc1ccccc1NC(=O)c1cccc(N2C(=O)C3C4CCC(C4)C3C2=O)c1 (stereo not drawn)	i	i	i	i	i	i	nt	nt	nt	nt
CCN(CC)C(=O)[C@H]1CC(CC(=O)NCc2cccc(C(F)(F)F)c2)C(=O)N2CCc3c([nH]c4ccc(OC)cc34)[C@]12C (stereo partly drawn)	i	i	8.9µM	i	i	i	33µM	i	?	i
CC1(c2nc3ccccc3[nH]2)CCC(=O)N1C1CC1 (stereo not drawn)	i	i	i	i	i	i	nt	nt	nt	nt
CC(=O)/C(N)=N/Nc1cccc(Cl)c1	i	i	?	i	i	i	nt	nt	nt	nt
O=C(Nn1c(SCc2ccc(F)cc2)nc2ccsc2c1=O)c1ccccc1	i	4.1µM	11µM	i	i	i	16µM	?	?	i
OCC1OC(n2ccc3c(NO)ncnc32)C(O)C1O (stereo not drawn)	0.5µM	0.52µM	0.28µM	1.6µM	0.46µM	0.41µM	1.2µM	0.58µM	1.3µM	i
CCOC(=O)C1=CCN(S(=O)(=O)c2cccc(Cl)c2)C1c1cccc(C)c1 (stereo not drawn)	i	i	i	i	i	i	nt	nt	nt	nt
Cn1nc(-c2ccccc2)c(C(O)c2ccc(Cl)cc2)c1Cl (stereo not drawn)	i	i	i	i	i	i	nt	nt	nt	nt
CCCCn1nnnc1C(c1ccccc1OC(F)(F)F)N1CCN(C/C=C/c2ccccc2)CC1 (stereo not drawn)	i	?	13µM	?	i	?	18µM	i	?	i
CN(C)C(=O)c1ccc(-c2cc3onc(-c4ccccc4)c3c(=O)n2C)cc1	i	?	?	i	i	i	i	i	i	i
Fc1ccc(-c2csc(-c3ccncc3)n2)cc1	i	i	i	i	i	i	nt	nt	nt	nt
COc1cccc(-c2cnc3c(NC=O)cc(-c4ccc(OC)cc4OC)cn23)c1	i	?	4.5µM	?	0.21µM	?	4.1µM	i	3.3µM	i
OCCCNc1c2ccccc2nc2ccccc12	i	?	4.5µM	23µM	8.2µM	12µM	13µM	13µM	?	i
